# Screens from PubChem.
# An excerpt weighted towards active compounds, which were near 3.3% of everything screened.
# LDHA block: blocks human lactate dehydrogenase A; purified LDHA, NADH/diaphorase-resazurin fluorescence; stronger effect = lower value; P00338; activity change, % (values are at about 110 or 230 µM); 0.15% of 480,000 active; in the data active = activity change below about -30%; inconclusive = mostly about -25% to -30%;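 also: plate controls were DMSO wells for no effect and wells without enzyme for full effect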
#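 Human LDH5 at 2 nM final in Tris HCl pH 7.4 with 0.06 mM NADH and 0.2 mM pyruvate, reacted 5 minutes at room temperature. Remaining NADH coupled via diaphorase/resazurin; resorufin fluorescence read at 0 and 20 minutes, normalized to enzyme-free and DMSO wells.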
# PI4K2A inh: inhibitors of human PI4K2A | activity change, negative = inhibition, % at 76.9 µM | purified PI4K2A, ADP-Glo luminescence, 1 h; stronger effect = lower value | 0.13% of 420,000 active | Q9BTU6; in the data active = activity change below about -50%; inconclusive = mostly about -30% to -49%;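 also: -100% = wells without enzyme as full effect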
# Target sequence (Q9BTU6 whole entry, looked up): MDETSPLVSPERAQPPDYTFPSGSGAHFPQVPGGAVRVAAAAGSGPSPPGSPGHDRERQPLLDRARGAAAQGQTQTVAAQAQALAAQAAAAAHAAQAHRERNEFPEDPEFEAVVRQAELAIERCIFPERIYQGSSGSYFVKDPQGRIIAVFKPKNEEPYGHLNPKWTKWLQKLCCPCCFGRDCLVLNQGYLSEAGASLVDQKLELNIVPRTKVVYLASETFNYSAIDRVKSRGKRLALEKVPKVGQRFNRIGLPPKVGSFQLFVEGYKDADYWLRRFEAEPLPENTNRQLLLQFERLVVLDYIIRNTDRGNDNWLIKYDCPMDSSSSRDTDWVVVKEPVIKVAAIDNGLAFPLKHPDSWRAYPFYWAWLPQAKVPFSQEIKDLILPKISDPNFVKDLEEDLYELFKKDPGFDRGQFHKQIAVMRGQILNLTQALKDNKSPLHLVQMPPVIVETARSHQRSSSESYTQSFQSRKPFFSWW
#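 In this quantitative HTS, ADP production by PI4K2A was quantified luminescently after 1 h at ambient temperature; 100 microM adenosine served as plate-quality control.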
# PI5P4K alpha inh: blocks human PI5P4K alpha kinase activity; P48426; PI5P4Kalpha enzyme, ADP-Glo luminescence, 60 min; stronger effect = lower value; max response, %; 1.2% of 330,000 active; active = max response of -50% or lower; inconclusive = between -30% and -50%; inactive = -30% or higher; also: value at the top dose of about 77 µM; % is scaled to controls: 0 for no effect and ±100 for the full control effect
#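 Human PI5P4Kalpha with substrate in 0.038 M HEPES pH 7.4, 0.28 mM EGTA, 0.1% CHAPS, 5% DMSO; reaction started with 5 microM ATP (final), 60 min at room temperature. ADP formed read by ADP-Glo luminescence.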
# D3 ag: D3 dopamine receptor (human) agonism | max activation, % | P35462 | 0.58% of 410,000 active | D3R DiscoveRx beta-arrestin cells, luminescence, 90 min; in the data active = max activation above about 30%; also: 0% is about no effect
#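 Cells at 1500/well, incubated overnight, then treated with pinned compounds (dopamine as control) for 90 min at 37 degrees C. DiscoveRx reagent added for 30 - 60 minutes at room temperature; luminescence read.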
# DRD3 antagonist: blocks the human D3 dopamine receptor; D3R cells, DiscoveRx beta-arrestin luminescence, antagonist mode; stronger effect = lower value; 2.5% of 360,000 active; max response, negative = inhibition, %; P35462; in the data active = max response below about -50%; inconclusive = no clear call, values can overlap the other calls; also: % is scaled to controls: 0 for no effect and ±100 for the full control effect
#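 Cells plated overnight at 1500 cells/well, then exposed to library compounds with dopamine controls for 90 minutes at 37 degrees C. DiscoveRx reagent added for 30–60 minutes at room temperature; luminescence read, quantitative HTS format.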
# ADP-Glo interf: counter-screen for PI5P4K inhibitors: ADP-Glo detection interference, no enzyme; shares compounds with PI5P4K alpha inh; ADP-Glo detection counter-screen, luciferase luminescence, no enzyme; Potency, µM (series often up to 76.9 µM), for the others: at the top dose activity change, negative = inhibition, most hits filed as inhibitors; 1,100 tested, under 10 active; active = well fitted curve in the direction sought with a large enough effect; inconclusive = small, poorly fitted or top-dose-only effect, or another doubt; inactive = no such curve, though single readings can be large or run the other way
# * marks the source's active call; other numbers are inactive results; ? = inconclusive; / = no result given.
SMILES,LDHA block,PI4K2A inh,PI5P4K alpha inh,D3 ag,DRD3 antagonist,ADP-Glo interf
CCn1nnc2cc(C(=O)N(C)CC(=O)Nc3ccc(Br)c(C)c3)ccc21,1,/,/,/,/,/
Fc1cccc(Cc2c(-c3ccco3)nc3ccc(Br)cn23)c1,-5,?,-64*,0,-10,-4%
CNC(=O)c1nc(C)n(-c2ccc(Cl)cc2Cl)n1,-4,-1,-93*,9,4,-7%
O=C(CNc1ccc(F)cc1)N1CCN(S(=O)(=O)c2ccc3ccccc3c2)CC1,6,/,/,/,/,/
NC(=S)c1cc2ccc(O)cc2oc1=O,9,-21,-72*,-25,-68*,-7%
Cc1cnc(C(=O)OCc2nc3ccsc3c(=O)[nH]2)cn1,-1,-7,-65*,-1,-17,-11%
COc1ccc(C2=NCCn3nc4cc(OC)ccc4c32)cc1,23,6,-82*,-17,-28,4%
O=C(O)CC(C(=O)O)N1C(=O)/C(=C/c2ccc(-c3nc4ccccc4s3)o2)SC1=S (stereo not given),-14,?,-11,-5,?,/
COc1cccc2cc(C(C)N(CCCN3CCOCC3)C(=O)Nc3ccccc3)oc12 (stereo not given),-8,-1,-2,-15,-7,0%
COc1cc(/C=C/c2ncc(C(=O)O)s2)cc(Cl)c1OC,-25,/,/,/,/,/
COc1cc(OC)cc(C(=O)NCc2cc(=O)n3nc(-c4ccccc4)sc3n2)c1,15,/,/,/,/,/
Cc1ccc2nc(NC(=O)C3CCN(S(=O)(=O)c4cc([N+](=O)[O-])ccc4Cl)CC3)sc2c1,-1,-6,-53*,21,10,2%
CCCC(=O)N1CCC[C@]2(CC[C@@H](CCC(C)=O)O2)C1,/,-2,/,/,/,/
COc1ccc(OC)c(S(=O)(=O)Nc2cccc(CCc3nc4ccccc4n3C)c2)c1,5,/,/,/,/,/
C=CCN1c2ccccc2[C@]23C[C@@H](C(=O)OC)N(C(=O)c4ccc(Br)cc4)C2=NC(C(=O)OC)=C(C(=O)OC)[C@H]13,-3,1,-3,-2,3,/
CC(=O)c1ccc2c(c1)C1C=CCC1C(c1ccncc1)N2 (stereo not given),24,-9,-5,2,-11,/
O=C(CSCc1ccccc1)N/N=C/c1ccc(OCC(=O)N2CCCCC2)cc1,-8,4,-5,3,2,/
Cc1cc(NS(=O)(=O)c2ccc(NC(=O)COc3ccc(Br)cc3)cc2)nc(C)n1,-7,-2,-54*,0,-20,-1%
COc1ccc(C2=CC(=O)CC(c3ccc(OC)cc3)C2)cc1 (stereo not given),-5,-2,-2,-12,-10,/
COc1ccc(C2=NOC(C(=O)NCc3ccccn3)C2)cc1OC (stereo not given),-3,-6,-53*,1,19,3%
CC(C(=O)Nc1cc([N+](=O)[O-])ccc1Cl)N1CCN(c2ccc(O)cc2)CC1 (stereo not given),18,-12,-66*,-3,-11,3%
CN(C)C(=O)c1ccc(NC(=O)COC(=O)C2=COCCO2)cc1,-6,2,?,-6,-21,2%
C[C@@H]1COc2cc(Br)ccc2S(=O)(=O)N1Cc1cn(CCC2OCCO2)nn1,/,6,/,/,/,/
CC(C)(C)C1=Nn2c(nnc2-c2n[nH]c3c2CCC3)SC1,-3,-24,-61*,-9,?,1%
CCCCCNC(=O)C(c1cc2ccccc2o1)n1c(=O)c(-c2ccco2)nc2ccccc21 (stereo not given),1,-6,-108*,-7,9,-7%
SMILES,LDHA block,PI4K2A inh,PI5P4K alpha inh,D3 ag,DRD3 antagonist,ADP-Glo interf
CC(OC(=O)C1CCC1)C(=O)NC(N)=O (stereo not given),-4,/,/,/,/,/
COc1ccccc1NS(=O)(=O)c1ccc(C(=O)OCC(=O)NCc2ccco2)cc1,1,-24,-60*,-3,-2,-4%
COc1ccc(N(C(=O)Cc2cccs2)C(C(=O)NC2CCCC2)c2ccncc2)cc1 (stereo not given),8,-2,0,2,11,/
Cc1ccc(-c2csc(N3CCN(c4cc5c(cc4Cl)nc(-c4ccncc4)n5CCN4CCCCC4)CC3)n2)cc1,6,-3,-64*,-18,0,5%
CCC(=NCc1ccco1)c1c(C(F)(F)F)[nH]n(-c2nc3ccccc3s2)c1=O,-22,-13,/,-6,-12,/
Cc1sc2ccccc2[n+]1CC(=O)O,-3,-5,5,-11,-18,/
CCC(=O)Nc1ccc(N2CCN(Cc3ccccc3F)CC2)cc1,0,7,2,-3,?,/
O=S(=O)(NCCC1=CCCCC1)c1cccc(S(=O)(=O)N2CCOCC2)c1,6,-3,-63*,1,-72*,-2%
CC1=NN(c2nc(-c3ccc(Cl)cc3)cs2)C(=O)C1,-8,-15,-67*,-2,-10,-8%
Cc1ccc(C)c(-c2csc(-c3ccc(O)cc3)n2)c1,0,/,/,/,/,/
CC(C(=O)Nc1ccc(F)cc1Cl)N1CCN(c2ccc(O)cc2)CC1 (stereo not given),29,/,/,/,/,/
O=C(Oc1cccc2c(O)cccc12)c1ccco1,32,-14,-54*,-6,7,0%
Cc1sc2ncnc(NC(C)C(=O)O)c2c1C (stereo not given),-3,0,/,-3,31,-5%
O=C(NC1CC1)c1ccc(NC(=O)C2CCC2)cc1,-6,-3,-51*,-2,1,-4%
COC(=O)c1ccccc1NC(=O)CN1CCC(n2nnc3cc(C(F)(F)F)ccc32)CC1,-4,1,?,-3,-2,4%
COc1ccc(CNC(=O)CCCn2nc(C)c([N+](=O)[O-])c2C)cc1OC,-7,1,?,2,-2,-4%
C#CCN1C(=O)S/C(=C\c2ccc(-c3ccc(C(=O)O)cc3C)o2)C1=O,0,-3,-57*,-2,-10,2%
C/C(=N\Nc1ccc(F)cc1F)c1sc2ccc(Cl)cc2c1C,-1,/,/,/,/,/
COc1ccc(Cl)cc1NC(=O)CSc1nc2sccc2c(=O)[nH]1,-9,1,-53*,8,6,2%
CN1CCN(C(c2ccc(Br)cc2)c2cc(Cl)c3cccnc3c2O)CC1 (stereo not given),18,10,-84*,-9,-76*,-7%
COc1ccc(N2CCN(C(=O)c3[nH]c(C(F)(F)F)nc3-c3ccccc3)CC2)cc1,-1,-4,-4,3,0,2%
c1ccc(-c2nc(N3CCCC3)c3ccccc3n2)nc1,-2,/,/,/,/,/
Nc1sc2c(c1C(=O)c1ccccc1)CCCC2,4,1,-51*,4,-7,-6%
CCn1c(COc2ccc(Cl)cc2C)n[nH]c1=S,5,/,/,/,/,/
Cc1ccc(/C=C/C(=O)O)cc1S(=O)(=O)N1CCc2ccccc2C1,-8,1,?,-1,-8,/
CCCCn1c(N)c(N(CCOC)C(=O)c2cc(-c3ccco3)nc3ccccc23)c(=O)[nH]c1=O,-7,-13,-71*,-6,-12,-2%
Cc1ccc(C)c(-n2c3nc(=O)[nH]c(=O)c-3cc3cc([N+](=O)[O-])ccc32)c1,36,?,-65*,-14,?,5%
